Sampled rows, rich in hits. Any-hit rate of the full collection: about 18%.
RORg inh: inhibitors of mouse ROR gamma transcriptional activity; Drosophila S2 Gal4-RORgamma UAS-luciferase reporter, 20 h; Potency, µM (series often up to 53.6 µM), for the others: at the highest dose activity change, negative = inhibition, usual class: inhibitors; 310,000 tested, 5.4% active; note: potency is the fitted concentration of half-maximal effect; nearly all actives have a fitted effect of over 60% in size
Target sequence (P51450 whole entry, looked up, the tested form may be a part): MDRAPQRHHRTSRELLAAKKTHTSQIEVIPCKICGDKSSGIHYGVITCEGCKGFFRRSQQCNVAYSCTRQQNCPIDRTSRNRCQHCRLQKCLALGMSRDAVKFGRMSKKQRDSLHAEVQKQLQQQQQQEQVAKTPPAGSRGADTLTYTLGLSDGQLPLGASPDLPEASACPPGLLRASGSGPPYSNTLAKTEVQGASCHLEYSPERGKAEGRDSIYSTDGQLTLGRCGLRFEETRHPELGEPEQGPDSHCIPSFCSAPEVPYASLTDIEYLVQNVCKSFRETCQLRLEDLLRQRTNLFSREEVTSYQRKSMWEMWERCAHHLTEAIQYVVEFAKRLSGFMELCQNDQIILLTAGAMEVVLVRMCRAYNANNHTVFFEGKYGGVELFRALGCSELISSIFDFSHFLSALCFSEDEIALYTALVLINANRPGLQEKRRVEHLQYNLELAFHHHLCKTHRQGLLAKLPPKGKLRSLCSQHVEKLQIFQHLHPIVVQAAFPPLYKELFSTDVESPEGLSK
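Drosophila Schneider cells stably carrying a metallothionein-driven Gal4 DBD–ROR gamma fusion and a UAS-Photinus luciferase reporter were exposed to compound for 1 hr, then induced with copper sulfate (700 uM final) for 20 hr at ambient temperature before luminescence reading.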
DT40 TDP1 no CPT: qHTS for Inhibitors of human tyrosyl-DNA phosphodiesterase 1 (TDP1): qHTS in cells in absence of CPT; DT40 Tdp1-/- hTDP1 cells, no CPT, ATP luminescence, 48 h; Potency, µM (titrated, usually from 46.2 µM), without a hit: top-dose activity change, negative = growth inhibition, usual class: inhibitors; 420,000 tested, 15% active; AID 686978, 2013; note: potency is the fitted concentration of half-maximal effect; nearly all actives have a fitted effect of over 55% in size
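A cellular qHTS used chicken DT40 cells lacking endogenous Tdp1 but carrying stably transfected human TDP1. Compounds were applied without camptothecin, and cell growth kinetics were judged by ATP-dependent luminescence after ≥48 hr.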
LDHA block: blocks human lactate dehydrogenase A; 480,000 tested, 0.15% active; activity change, % (values are at about 110 or 230 µM); AID 1347041; P00338; purified LDHA, NADH/diaphorase-resazurin fluorescence; active compounds read low; in the data active = activity change below about -30%; inconclusive = mostly about -25% to -30%;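 note: plate controls were DMSO wells for no effect and wells without enzyme for full effect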
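Remaining NADH was detected by diaphorase (0.133 mg/mL) converting 37 µM resazurin to fluorescent resorufin, read at 0 and 20 minutes. The preceding 5-minute room-temperature reaction used 2 nM LDHA, 0.2 mM sodium pyruvate and 0.06 mM NADH at pH 7.4.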
IL-1B inflam inh: inhibitors of inflammasome signaling (IL-1 beta secretion) | THP-1 LPS/ATP IL-1B secretion, AlphaLISA, 16 h; active compounds read low | activity change, % at 57.5 µM | 360,000 tested, 4.7% active | AID 743279; in the data active = activity change below about -50%; inconclusive = mostly about -30% to -49%
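Secreted IL-1B measured by AlphaLISA bead assay after 16 h compound exposure of THP-1 cells; compounds (final up to 57.5 uM) added 1 h before LPS (250 ng/mL) and ATP (1.25 mM) stimulation; lower signal means less secretion.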
VP16 counter: Gal4-VP16 reporter inhibition counter-screen. Drosophila S2 Gal4-VP16 UAS-luciferase, luminescence, 20 h. AID 2546. 310,000 tested, 3.5% active. Potency, µM (series often up to 53.6 µM), for the others: at the top dose activity, negative = inhibition, usual class: inhibitors;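 note: Gal4-VP16 expression switched on by copper sulfate through the metallothionein promoter; potency is the fitted concentration of half-maximal effect; nearly all actives have a fitted effect of over 50% in size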
DT40 TDP1 CPT: DT40-hTDP1 cell growth loss with CPT. Potency, µM (series often up to 46.2 µM), for the others: at the top dose activity change, negative = growth inhibition, hits mostly inhibitors. chicken DT40 Tdp1-/-;hTDP1 cells + 20 nM CPT, ATP luminescence, 48 h. 420,000 tested, 12% active. AID 686979; note: potency is the fitted concentration of half-maximal effect; nearly all actives have a fitted effect of over 55% in size
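Chicken DT40 Tdp1-/- cells stably complemented with human TDP1 were seeded at 400 cells/well in medium containing 20 nM camptothecin, exposed to pin-transferred compounds, and grown at 37 °C for at least 48 hr. Viability was read as ATP luminescence.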
Numbers without * were called inactive; ? = inconclusive; nt = no result shown; [ ] = remark or other dose. Unless noted, calls come from the whole dose curve; as a rule, active = well fitted curve in the direction sought with a large enough effect; inconclusive = small, poorly fitted or top-dose-only effect, or another doubt; inactive = no such curve, though single readings can be large; an effect the other way counts as inactive or inconclusive. Unless noted, % is set by controls: 0 for no effect and ±100 for the full control effect.

SMILES	RORg inh	DT40 TDP1 no CPT	LDHA block	IL-1B inflam inh	VP16 counter	DT40 TDP1 CPT
CCC(=O)c1ccc(OCC(=O)O)cc1	-3%[10 µM]	10%	-6	6	1%	-3%
COc1ccc(CNC(=O)/C(C#N)=C2\N=C(NC(=O)c3cccs3)c3ccccc32)cc1	33%	?	-3	-9	0%	26µM*
S=C(NCCc1ccncc1)Nc1cccc2ccccc12	10µM*	-19%	-5	-8	?	8%
Oc1ccc(N=Nc2ccc3c(c2)OCCO3)c2cccnc12	0%	1.6µM*	17	44	-22%	1.3µM*
COc1cccc(C(=O)COC(=O)c2cc3c(s2)-c2ccccc2OC3)c1	nt	nt	-2	nt	nt	nt
O=C(Nc1cccc(F)c1)c1nc2ccccc2nc1N1CCOCC1	nt	nt	-1	nt	nt	nt
CCCCCC(=O)Nc1cccc(C2=NOC3(C2)C[C@H](C(N)=O)N(C(=O)COc2ccc(Cl)cc2)C3)c1 (stereo not given in full)	?	?	3	?	-20%	?
O=C1NC[C@H](Cc2ccccc2)N(CC2CCN(CCc3ccc(-c4ccccc4)cc3)CC2)C1=O	nt	16µM*	-2	-59*	nt	21µM*
CC1=NN(C(N)=S)C(=O)C1N=Nc1c(C)n(C)n(-c2ccccc2)c1=O (stereo not given)	nt	-2%	17	5	nt	-3%
COc1ccc(NC(=O)c2ncoc2-c2ccc(C)o2)cc1OC	nt	nt	3	nt	nt	nt
CC(C)OC(=O)c1cn(-c2ccccc2)nc1-c1ccco1	-9%[0.365 µM]	?	0	-90*	nt	?
COC(=O)[C@H]1C[C@H](OC(=O)NC2CC2)[C@@]2(O)CN(S(=O)(=O)c3ccc(C)cc3)CC2[C@H]1C(=O)OC (stereo not given in full)	nt	-5%	5	-13	nt	-19%
CC(C)N(Cc1ccccc1)S(=O)(=O)c1cccc2nsnc12	nt	nt	4	nt	nt	nt
COc1cc(/C=C/C(=O)NCCc2ccc(S(N)(=O)=O)cc2)ccc1OCC#N	-2%	-29%	-3	10	2%	18µM*
Cc1ccsc1CN(C)CC(=O)Nc1ccc([N+](=O)[O-])cc1Cl	10%	?	-3	-79*	3%	-4%
CCOc1ccc2nc(N3CCCC(C(=O)NCc4ccccc4OC)C3)sc2c1 (stereo not given)	nt	23µM*	-6	nt	nt	?
O=C(/C=C/c1ccc(O)cc1)c1ccccc1O	?	15µM*	nt	nt	-2%	26µM*
Cc1cc(C)c(C#N)c(SCc2cc(=O)oc3cc(O)c(Cl)cc23)n1	nt	nt	-21	nt	nt	nt
CCOc1ccc(NC(=O)c2ccc3c(c2)CCN3S(=O)(=O)c2ccc(Cl)cc2)cc1	nt	?	-1	nt	nt	-23%
CCCCOCCCNC(=O)C[C@@H]1C[C@@]2(C(=O)OC)CCCCC=C2N(Cc2ccc3c(c2)OCO3)C1=O	nt	?	2	-13	nt	?
O=C(NC1CC1)c1cc(-c2ccc3c(c2)OCCO3)nc2ccccc12	nt	nt	10	nt	nt	nt
Cc1ccc(C)c(NC(=S)N(Cc2ccco2)C(C)c2cccs2)c1 (stereo not given)	2.5µM*	11%	-3	-3	5µM*	-5%
COc1cc(/C=C/c2nc(N)nc(-c3ccccc3O)n2)cc(OC)c1OC	-27%	10µM*	15	7	-27%	?
CCc1nccn1C(=O)c1cnn2c(C(F)F)cc(-c3ccc(C)cc3)nc12	26%	15µM*	-4	nt	-12%	21µM*
CN(C)CC(O)COc1ccc(NC(=O)Nc2cccc(F)c2)cc1 (stereo not given)	nt	nt	-5	nt	nt	nt
SMILES	RORg inh	DT40 TDP1 no CPT	LDHA block	IL-1B inflam inh	VP16 counter	DT40 TDP1 CPT
O=C(/C=C/c1cccc(F)c1)NC1CCN(Cc2ccccc2)CC1	7%	?	-6	-13	4%	-13%
CCO[C@H]1OC(C(=O)Nc2ccccc2)=C[C@@H](c2ccc(Br)cc2)[C@@H]1CCCO	?	18µM*	8	0	14%	16µM*
Cc1ccc(Cn2c(C(C)Nc3nc(-c4ccc(Cl)c([N+](=O)[O-])c4)cs3)nc3cc(C(F)(F)F)ccc32)cc1 (stereo not given)	nt	?	-2	-1	nt	?
CC(C)CNS(=O)(=O)c1cc(C(=O)O)c(Cl)cc1Cl	22%	4%	-1	6	-7%	4%
Cc1cc(C)c2c(=O)cc(C(=O)Nc3ccccc3C)oc2c1	nt	nt	-5	nt	nt	nt
CC(=O)Nc1ccc(-c2ccnc3c2CC(C(=O)Nc2cccc(OC(F)(F)F)c2)O3)cc1 (stereo not given)	nt	18µM*	-1	-13	nt	21µM*
C/C(CCc1ccccc1)=N\NC(=O)c1ccccc1[N+](=O)[O-]	-16%	-5%	-3	13	-4%	3%
CCc1ccc(S(=O)(=O)ON2C(=O)c3ccccc3C2=O)cc1	14%	12µM*	-2	-28	-6%	7.3µM*
COc1cc(C2C=C(C34CC5CC(CC(C5)C3)C4)NC(=S)N2)cc(OC)c1OC (stereo not given)	1µM*	5.8µM*	1	0	0.79µM*	?
CC(=O)Nc1ccccc1OCCCN1CCC(C(O)(c2ccccc2)c2ccccc2)CC1	nt	?	-3	-3	nt	?
CCOc1ccc(C(C(=O)NCC2CCCO2)N(C(=O)c2snc(C(N)=O)c2N)c2ccc(F)cc2)cc1 (stereo not given)	29%	?	-3	?	0%	18µM*
Cc1ccnc(SCc2nc3cc(NS(=O)(=O)c4ccc(Cl)cc4)ccc3n2C)n1	nt	nt	3	nt	nt	nt
CN1CCN(c2ccc(CNC(=O)c3ccc(-c4ccc(F)c(F)c4)c4ccoc34)cc2)CC1	nt	18µM*	-8	-18	nt	?
CC(=O)c1ccc(OC(=O)c2cnc(C)cn2)cc1	nt	nt	8	nt	nt	nt
CC(C)CCNS(=O)(=O)c1ccc(N2CCCCS2(=O)=O)cc1	nt	9.2µM*	-8	nt	nt	12µM*
O=C(O)c1cc(-c2ccccn2)nc2ccccc12	nt	nt	-2	nt	nt	nt
O=S(=O)(c1ccc(Cl)cc1Cl)n1ccnc1	nt	-14%	-2	nt	nt	-5%
COc1ccc(C(=O)Cc2ccccc2)cc1OC	-2%	16%	-2	22	5%	10%
CCOC(=O)C1CCCN(C(=O)C2CCCN(S(=O)(=O)c3ccc4c(c3)oc(=O)n4C)C2)C1 (stereo not given)	40%	?	-6	4	1%	-20%
C/C(=N\NC(=S)NCCc1ccccc1)c1cccs1	4.5µM*	5.2µM*	-1	37	1.4µM*	5.2µM*
CCc1cccc2c(C(=O)CSc3nnc(C)s3)c[nH]c12	nt	nt	-8	nt	nt	nt
Cc1[nH]n(-c2ccccc2)c(=O)c1N=Nc1ccccc1C(=O)O	23%	?	3	31	11%	?
CC1CCc2[nH]c3ccc(C(=O)N4CCCC(C(F)(F)F)C4)cc3c2C1 (stereo not given)	nt	16µM*	-3	-62*	nt	?
